Laboratory results: the supplement of paper PMC4466140

Assays:
Test in all cases: SPOT peptide array binding signal intensity (averaged, normalized) (arbitrary units (background-subtracted, floor 0; scale differs between SH3 domains)); higher = stronger binding of the SH3 domain to the peptide
CaNbp2 = target: CaNbp2
Procedure, shortened: (§1)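 Spot intensities were captured after detection with anti-GST antibody, an HRP-linked anti-mouse secondary and luminol, and quantified with Genespotter. The probes were GST-fused SH3 domains from four yeast species, produced in E. coli BL21(DE3), purified on glutathione Sepharose and incubated at 10 μg/ml overnight at 4°C on cellulose-bound synthetic 15-mer peptides with cysteines replaced by serines. Binding signal is the normalized, background-subtracted spot intensity averaged over replicates, and its arbitrary units differ between domains.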

CaRvs167 = target: CaRvs167
Procedure, shortened: as §1

CaRvs167-3 = target: CaRvs167-3
Procedure, shortened: as §1

CaSho1 = target: CaSho1
Procedure, shortened: as §1

CaSla1-D1-D2 = target: CaSla1-D1-D2
Procedure, shortened: as §1

CaSla1-D3 = target: CaSla1-D3
Procedure, shortened: as §1

ScAbp1 = target: ScAbp1
Procedure, shortened: as §1

ScBbc1 = target: ScBbc1
Procedure, shortened: as §1

ScBem1-D1 = target: ScBem1-D1
Procedure, shortened: as §1

ScBzz1-D1 = target: ScBzz1-D1
Procedure, shortened: as §1

ScBzz1-D2 = target: ScBzz1-D2
Procedure, shortened: as §1

ScCyk3 = target: ScCyk3
Procedure, shortened: as §1

ScFus1 = target: ScFus1
Procedure, shortened: as §1

ScHof1 = target: ScHof1
Procedure, shortened: as §1

ScHse1 = target: ScHse1
Procedure, shortened: as §1

ScLsb1 = target: ScLsb1
Procedure, shortened: as §1

ScLsb2 = target: ScLsb2
Procedure, shortened: as §1

ScLsb3 = target: ScLsb3
Procedure, shortened: as §1

ScLsb4 = target: ScLsb4
Procedure, shortened: as §1

ScMyo3 = target: ScMyo3
Procedure, shortened: as §1

ScMyo5 = target: ScMyo5
Procedure, shortened: as §1

ScNbp2 = target: ScNbp2
Procedure, shortened: as §1

ScPex13 = target: ScPex13
Procedure, shortened: as §1

ScRvs167 = target: ScRvs167
Procedure, shortened: as §1

ScSho1 = target: ScSho1
Procedure, shortened: as §1

ScSla1-D1-D2 = target: ScSla1-D1-D2
Procedure, shortened: as §1

ScSla1-D3 = target: ScSla1-D3
Procedure, shortened: as §1

SpAbp1-D1 = target: SpAbp1-D1
Procedure, shortened: as §1

SpBbc1 = target: SpBbc1
Procedure, shortened: as §1

SpBzz1-D1 = target: SpBzz1-D1
Procedure, shortened: as §1

SpBzz1-D2 = target: SpBzz1-D2
Procedure, shortened: as §1

SpCyk3 = target: SpCyk3
Procedure, shortened: as §1

SpHof1 = target: SpHof1
Procedure, shortened: as §1

SpHof1-2 = target: SpHof1-2
Procedure, shortened: as §1

SpHof1-3 = target: SpHof1-3
Procedure, shortened: as §1

SpHse1 = target: SpHse1
Procedure, shortened: as §1

SpLsb1 = target: SpLsb1
Procedure, shortened: as §1

SpLsb4 = target: SpLsb4
Procedure, shortened: as §1

SpMyo1 = target: SpMyo1
Procedure, shortened: as §1

SpNbp2 = target: SpNbp2
Procedure, shortened: as §1

SpPex13 = target: SpPex13
Procedure, shortened: as §1

SpRvs167 = target: SpRvs167
Procedure, shortened: as §1

SpSla1-D1-D2 = target: SpSla1-D1-D2
Procedure, shortened: as §1

SpSla1-D3 = target: SpSla1-D3
Procedure, shortened: as §1

AgAbp1 = target: AgAbp1
Procedure, shortened: as §1

AgBbc1 = target: AgBbc1
Procedure, shortened: as §1

AgBem1-D1 = target: AgBem1-D1
Procedure, shortened: as §1

AgBzz1-D1 = target: AgBzz1-D1
Procedure, shortened: as §1

AgBzz1-D2 = target: AgBzz1-D2
Procedure, shortened: as §1

AgCyk3 = target: AgCyk3
Procedure, shortened: as §1

AgFus1 = target: AgFus1
Procedure, shortened: as §1

AgHof1 = target: AgHof1
Procedure, shortened: as §1

AgHse1 = target: AgHse1
Procedure, shortened: as §1

AgLsb1 = target: AgLsb1
Procedure, shortened: as §1

AgLsb4 = target: AgLsb4
Procedure, shortened: as §1

AgMyo5 = target: AgMyo5
Procedure, shortened: as §1

AgNbp2 = target: AgNbp2
Procedure, shortened: as §1

AgRvs167 = target: AgRvs167
Procedure, shortened: as §1

AgSho1 = target: AgSho1
Procedure, shortened: as §1

AgSla1-D1-D2 = target: AgSla1-D1-D2
Procedure, shortened: as §1

AgSla1-D3 = target: AgSla1-D3
Procedure, shortened: as §1

CaAbp1-D1 = target: CaAbp1-D1
Procedure, shortened: as §1

CaAbp1-D2 = target: CaAbp1-D2
Procedure, shortened: as §1

CaBbc1 = target: CaBbc1
Procedure, shortened: as §1

CaBem1-D1 = target: CaBem1-D1
Procedure, shortened: as §1

CaBzz1-D1 = target: CaBzz1-D1
Procedure, shortened: as §1

CaBzz1-D2 = target: CaBzz1-D2
Procedure, shortened: as §1

CaCyk3 = target: CaCyk3
Procedure, shortened: as §1

CaFus1 = target: CaFus1
Procedure, shortened: as §1

CaHof1 = target: CaHof1
Procedure, shortened: as §1

CaHse1 = target: CaHse1
Procedure, shortened: as §1

CaLsb1 = target: CaLsb1
Procedure, shortened: as §1

CaLsb4 = target: CaLsb4
Procedure, shortened: as §1

CaMyo5 = target: CaMyo5
Procedure, shortened: as §1

Measured: SPOT peptide array binding signal intensity

PHNPSPFFPPPDFND
40.5: CaNbp2
10.5: ScBzz1-D2
613: ScMyo5
≤ 0: CaRvs167-3 | CaSla1-D1-D2 | CaSla1-D3 | ScAbp1 | ScBem1-D1 | ScBzz1-D1 | ScCyk3 | ScFus1 | ScLsb1 | ScLsb2 | ScLsb3 | ScRvs167 | ScSho1 | ScSla1-D1-D2 | SpBbc1 | SpCyk3 | SpHof1 | SpHof1-2 | SpHof1-3 | SpLsb4 | SpPex13 | SpSla1-D1-D2 | SpSla1-D3
0.333: CaRvs167
7.5: CaSho1
5: ScHse1 | ScNbp2 | SpAbp1-D1
1: ScLsb4 | SpBzz1-D2
30: SpBzz1-D1
0.25: ScHof1
118: SpMyo1
69.8: SpHse1
920: ScMyo3
512: ScPex13
18: SpLsb1
3: ScSla1-D3 | SpNbp2
3.33: SpRvs167
0.5: ScBbc1

ISPPASPPPEFDFSK
0.5: SpHof1-2
428: ScMyo5
4: AgFus1
1: CaHof1 | CaHse1 | SpBzz1-D2 | SpSla1-D1-D2
40: CaMyo5
0.333: AgRvs167
781: AgMyo5
5: AgSla1-D1-D2
0.833: CaRvs167
3: SpSla1-D3
2.5: SpBbc1
6: SpHse1
1.5: CaAbp1-D2 | CaSla1-D3
877: SpMyo1
27.5: AgHse1
3.5: ScSla1-D3
1120: ScMyo3
22.5: AgBzz1-D2
14.5: CaBzz1-D2
≤ 0: all other assays above
